65 compounds from PubChem BioAssay AID485341 (National Center for Advancing Translational Sciences (NCATS), 2010) can be followed below.

About 1,700 (0.52%) of roughly 330,000 compounds were called active. Calls follow the shape of the dose curve; as a rule, active = well fitted inhibition curve with a large enough effect; inconclusive = small, poorly fitted or top-dose-only effect; inactive = no such curve, though single readings can be large or run the other way. The list comes from a sample in which actives are over-represented; it also holds similar structures and randomly drawn compounds. Entries that show only a call come without a potency.
Potency is read from the fitted curve at half-maximal effect.

Beta-lactamase (Escherichia coli (strain K12)), sequence (P00811 whole entry, looked up): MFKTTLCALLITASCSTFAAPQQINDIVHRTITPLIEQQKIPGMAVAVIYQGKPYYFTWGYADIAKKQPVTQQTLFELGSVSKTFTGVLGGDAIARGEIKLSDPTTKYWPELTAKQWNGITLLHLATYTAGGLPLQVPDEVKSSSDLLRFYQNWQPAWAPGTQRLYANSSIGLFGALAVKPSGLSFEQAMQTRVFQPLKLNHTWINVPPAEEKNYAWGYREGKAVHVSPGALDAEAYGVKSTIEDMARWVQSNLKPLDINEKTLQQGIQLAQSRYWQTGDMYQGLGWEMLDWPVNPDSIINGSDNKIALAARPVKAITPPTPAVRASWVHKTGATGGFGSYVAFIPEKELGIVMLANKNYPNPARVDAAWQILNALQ

The test has as its target Beta-lactamase (Escherichia coli (strain K12)) (UniProt P00811). In words: qHTS Inhibitors of AmpC Beta-Lactamase (assay without detergent). Also: nearly all actives have a fitted effect of over 20% in size. The conditions noted are these: AmpC nitrocefin hydrolysis, absorbance 480 nm, 0.0001% Triton; series mostly up to 57.1 µM. How it is done:
NIH Molecular Libraries Probe Production Network [MLPCN] NIH Chemical Genomics Center [NCGC] Assay Provider: Professor Brian Shoichet, UCSF Assay Overview: This aggregation profiling approach exploits the sensitivity of aggregate formation to detergent. Inhibition of b-lactamase is measured in the presence and absence of 0.01% Triton X-100. This particular assay had the prescence of 0.01% Triton X-100. See Pubchem assay "Promiscuous and Specific Inhibitors of AmpC Beta-Lactamase (assay without detergent)" for related screen. Compounds that inhibit only in the absence of detergent are considered likely promiscuous aggregators. A screen of 1,030 compounds was performed in Brian Shoichet's lab in 96-well format. AmpC activity was measured by following the absorbance at 480 nm. Nitrocefin is a chromogenic substrate: while nitrocefin is yellow (lmax 390 nm), the product of its hydrolysis is red (lmax 486 nm, 17,000 M-1). AmpC beta lactamase was provided by Shoichet Lab, UCSF.
Buffer: 20 mM phosphate buffer, pH 7.0 Triton X-100: No Detergent screen: 0.0001%, Detergent screen: 0.01%. Reagents/Controls: Buffer in columns 3 and 4 as negative control (no enzyme). 5.3 nM AmpC in columns 1, 2, 5-48. Titration of UCSF compound 9 control (from 10 mM, then 1:2) pin-transferred to column 2. Column 1 is neutral (100% activity). Assay Steps: Six uL of reagents were dispensed to 1536-well Greiner black clear bottom plates. Compounds and controls (23 nL) were transferred via Kalypsys PinTool. The plates were incubated for 15 min at room temperature, and then 2 uL of 800 uM solution of nitrocefin was added to start the reaction. The plates were immediately transferred to and read every 20 seconds for 4 min on ViewLux (Perkin-Elmer) High-throughput CCD imager using 480 nm absorbance protocol. During dispense, reagent bottles were kept submerged into 4 deg C water bath. Keywords: NIH Roadmap, MLSCN, MLI, MLSMR, qHTS, NCGC, AmpC Beta-Lactamase, Aggregation
(Quantitative high-throughput screening tests each substance at several concentrations.)
`O=c1c2ccccc2[nH]c(=S)n1CCN1CCC(=C(c2ccc(F)cc2)c2ccc(F)cc2)CC1`: the Potency is 3.16 µM (active).
For `Cc1cc(C)n(-c2ccc3nncn3n2)n1` the value was “inactive”.
Turning to `COc1ccc(Cn2c(=S)[nH]c3cc(C(=O)NCCCN4CCOCC4)ccc3c2=O)cc1`, the Potency result was “inactive”.
For the compound `C=CCNC(=O)COc1coc(CN2CCN(Cc3ccccc3)CC2)cc1=O`, the Potency result was “inactive”.
With `O=C(CN1C(=O)/C(=C\c2ccc(C(F)(F)F)cc2)Sc2ccccc21)NCc1ccco1`, the Potency was 10 µM (active).
Turning to `O=C1CC(=O)N(Cc2ccccc2)C(=O)N1CCCCCCN1C(=O)CC(=O)N(Cc2ccccc2)C1=O`, the Potency was 7.08 µM (active).
Consider `CCC(c1nnc(SCC(=O)NNC(=O)c2ccccc2)n1Cc1ccccc1)N(C)C` (stereo not given), for which the Potency entry is “inactive”.
As for `CCc1ccc(Oc2nc([N+](=O)[O-])nn2C)cc1`, the Potency entry is “inactive”.
`O=C(CCCN1C(=O)/C(=C\c2ccco2)SC1=S)Nc1cccc2ccccc12`: the Potency was 11.2 µM (active).
With `CC1CN(Cc2nc3c(c(=O)n(C)c(=O)n3C)n2Cc2cccc(Cl)c2)CC(C)O1` (stereo not given), the Potency was 44.7 µM (active).
Consider `COc1ccc(/C=C2/SC(=O)N(CCCCCC(=O)Nc3ccccc3C(=O)O)C2=S)cc1`, for which the Potency entry is “inactive”.
With `C=CCNC(=O)c1sc(SC)cc1-c1ccc(Cl)cc1`, the Potency was 1 µM (active).
For the compound `COc1cc(Cl)c(S(=O)(=O)N2CCN(Cc3ccc4c(c3)OCO4)CC2)cc1Cl`, the Potency entry is “inactive”.
For `CCc1ccc(NC(=O)COC(=O)c2cccs2)cc1` the value was “inactive”.
`O=C(CCCN1C(=O)/C(=C/c2cccs2)SC1=S)Nc1ccc(O)cc1`: the Potency entry was “inactive”.
With `COc1ccc(S(=O)(=O)NC(CC(=O)NCc2ccccc2OC)c2ccco2)cc1` (stereo not given) the figure was 0.316 µM (active); with `COc1ccc(C2N3CC(C)(C)CN23)cc1` (stereo not given), “inactive”; with `COc1cccc(NC(=O)CCc2nnc3ccc(N4CCC(C)CC4)nn23)c1`, “inactive”.
For `CN(C)/C=C(/C(=O)c1ccc(F)cc1)S(=O)(=O)c1ccc(F)cc1`, the Potency is 12.6 µM (active).
With `O=C(CCCN1C(=O)/C(=C\c2ccccc2)SC1=S)Nc1ccccc1O`, the Potency is 11.2 µM (active).
On to `CCN1CCN(CC(=O)c2cc(OC)c(OC)c(OC)c2)CC1`, for which the Potency entry was “inactive”.
Regarding `COc1ccc(N(CC(=O)Nc2cccc3ccccc23)S(C)(=O)=O)c(OC)c1`, the Potency result was “inactive”.
Consider `COc1ccc(CCN2C(=O)N(c3ccc(OC)cc3)C(=O)C2CC(=O)Nc2ccc(OC)cc2)cc1` (stereo not given), for which the Potency result was “inactive”.
On to `COc1ccccc1CNC(=O)COC(=O)CNS(=O)(=O)c1ccc(NC(C)=O)cc1`, for which the Potency entry was “inactive”.
Take `COc1cccc(-c2coc3cc4oc(=O)c(CC(=O)O)c(C)c4cc23)c1`: the Potency entry is “inactive”.
With `COc1ccc(OCCCC(=O)Nc2cccc(S(=O)(=O)N3CCCCCC3)c2)cc1`, the Potency entry was “inactive”.
For `C=CCn1c(C2CC(=O)N(c3ccc(C)cc3)C2)nc2ccccc21` (stereo not given) the value was “inactive”; for `CN1CCN(Cc2nc3c(c(=O)n(C)c(=O)n3C)n2Cc2cccc3ccccc23)CC1`, “inactive”.
For `COc1cc(CO)ccc1OCC(=O)Nc1cccc2ccccc12` the value was 14.1 µM (active); for `COc1cc(NC(=S)NNC(=O)CC(C)C)c(OC)cc1Cl`, “inactive”; for `CC(C)c1ccc(N(C(=O)c2ccco2)C(C(=O)NC2CCCC2)c2cccnc2)cc1` (stereo not given), “inactive”.
With `CCCCn1c(=S)[nH]c2ccccc2c1=O`, the Potency entry was “inactive”.
For `O=C(CN1C(=O)/C(=C/c2ccccc2F)Sc2ccccc21)NCc1cccnc1`, the Potency result was “inactive”.
Take `CN(C)/C=C(/C(=O)c1ccccc1)S(=O)(=O)c1ccc(Cl)cc1`: the Potency entry is “inactive”.
In the case of `COc1cccc(NC(=O)COc2cccnc2[N+](=O)[O-])c1`, the Potency result is “inactive”.
As for `CCc1ccccc1NC(=O)CSc1nnc([C@@H](NC(=O)OC(C)(C)C)C(C)CC)o1` (stereo not given in full), the Potency result was “inactive”.
In the case of `COc1ccccc1NC(=O)COc1ccc(C(=O)OCC(=O)N(C(C)C)C(C)C)cc1OC`, the Potency entry is “inactive”.
With `Cc1ccc(OCC(=O)NC(C)c2ccccc2)c([N+](=O)[O-])n1` (stereo not given), the Potency entry was “inactive”.
For `COC(=O)c1cc(C(=O)OC)cc(N2C(=O)CC(N3CCN(c4ccccc4)CC3)C2=O)c1` (stereo not given), the Potency entry is “inactive”.
Consider `O=S(=O)(c1cccc2nonc12)N1CCN(c2cccc(Cl)c2)CC1`, for which the Potency result is “inactive”.
Consider `O=C(O)CCCN1C(=O)C2C3c4ccccc4C(c4ccccc43)[C@@H]2C1=O` (stereo not given in full), for which the Potency result is “inactive”.
As for `O=C(CC(NS(=O)(=O)c1ccc(Cl)cc1)c1ccco1)NC1CCCC1` (stereo not given), the Potency entry was “inactive”.
With `Cc1cccc(N2C(=O)CC(SC(N)=Nc3ccccc3)C2=O)c1` (stereo not given) the entry was “inactive”; with `CC(C)N(c1ccccc1)c1ncnc(NCCC(=O)O)c1[N+](=O)[O-]`, 0.316 µM (active).
For `CN(CC(=O)NCC(c1ccccc1)N1CCCC1)S(=O)(=O)c1ccc(Cl)cc1` (stereo not given) the value was “inactive”; for `CC(=O)c1ccccc1NC(=O)CC1(CC(=O)O)CCCCC1`, “inactive”; for `CCN=C1S/C(=C\c2cc(Br)ccc2OCC(=O)OCC)C(=O)N1CC`, “inactive”.
Turning to `C=CCNC(=O)c1csc(-c2ccccc2)n1`, the Potency entry is “inactive”.
With `Cc1c(NC(=O)CN2C(=O)C(=O)N(Cc3ccccc3)C2=O)c(=O)n(-c2ccccc2)n1C` the entry was “inactive”; with `C[C@@H](NC(=O)OC(C)(C)C)c1nnc(S(=O)(=O)Cc2ccccc2)o1`, 10 µM (active).
Take `COc1ccccc1NC(=O)[C@H](COCc1ccccc1)NC(=O)OC(C)(C)C`: the Potency result was “inactive”.
With `CC(=O)N/C(=C/c1ccc(OC(F)F)cc1)C(=O)O`, the Potency result was “inactive”.
As to `CSc1sc(C(=O)NNC(=O)c2ccc(Cl)cc2)c2c1C=CCC2`, the Potency entry was “inactive”.
Regarding `CN(C)/C=C(/C(=O)c1ccc(Cl)cc1)S(=O)(=O)c1ccccc1`, the Potency result is “inactive”.
For `O=C(CN1C(=O)/C(=C\c2ccccc2F)SC1=S)Nc1nc2ccccc2s1` the value was “inactive”.
As for `C=CCn1c(SCCOc2ccc(OC)cc2)nnc1C(NC(=O)c1ccc(OC)cc1)C(C)C` (stereo not given), the Potency result was “inactive”.
For `O=C(COC(=O)c1ccc(NS(=O)(=O)c2cccs2)cc1O)Nc1ccc(F)cc1`, the Potency was 14.1 µM (active).
As for `O=C1/C(=C\c2ccccc2Cl)SC(=S)N1CCC(=O)N1CCCc2ccccc21`, the Potency entry was “inactive”.
As for `Cn1c(Cc2csc(N)n2)nnc1SC/C=C/c1ccccc1`, the Potency entry is “inactive”.
In the case of `O=C(COC(=O)c1ccc(O)cc1O)NNC(=O)c1cccs1`, the Potency entry is “inactive”.
As to `Cc1ccc(C(C)NC(=O)Cn2nc(C)c([N+](=O)[O-])c2C)cc1` (stereo not given), the Potency entry is “inactive”.
For the compound `Cc1ccccc1CN1CCNC(=O)C1CC(=O)NCCC1=CCCCC1` (stereo not given), the Potency entry was “inactive”.
Regarding `O=C(CC1CCCCC1)NCc1ccco1`, the Potency entry was “inactive”.
Consider `COC(=O)c1ccccc1SC1CC(=O)N(c2cccc(C)c2)C1=O` (stereo not given), for which the Potency is 7.08 µM (active).
With `CCOC(=O)N1CCN(Cc2nc3c(c(=O)n(C)c(=O)n3C)n2Cc2ccccc2)CC1`, the Potency result is “inactive”.
